Screening data as filed in PubChem.
In the library only some 1.2% were active in any assay of this set; here they are far more common.
p-CIP stab down – lowers stability of the mouse p/CIP coactivator protein. AID 1984. decrease of EGFP signal, % at 10 µM. hit rate 0.01% among 290,000. F442A p/CIP-EGFP cells, EGFP fluorescence, 16 h;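 active = EGFP signal decrease of at least 30% at 10 µM or well 3 SD below plate mean, unless failing retest; inactive = the rest, including hits failing retest or dose response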
VLA-4 inh – inhibition in a human VLA-4 binding assay; P13612; hit rate 0.2% among 330,000; VLA-4 expressing cells, ligand binding flow cytometry; inhibition, % (about 7 µM as worked out from the volumes in the protocol); AID 2557; in the data active = inhibition above about 50%
GPR7 antag – antagonists of human GPR7 (neuropeptides B/W receptor 1). P48145. GPR7-expressing cells, fluorescence antagonist assay. inhibition, % at 4.4 µM. hit rate 1.1% among 290,000. AID 1861; in the data active = inhibition above about 16%, passing the limit was not always enough;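 note: cells stimulated with the agonist NPW; 0% = agonist with vehicle and 100% = vehicle without agonist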
Target sequence (P48145 whole entry, looked up): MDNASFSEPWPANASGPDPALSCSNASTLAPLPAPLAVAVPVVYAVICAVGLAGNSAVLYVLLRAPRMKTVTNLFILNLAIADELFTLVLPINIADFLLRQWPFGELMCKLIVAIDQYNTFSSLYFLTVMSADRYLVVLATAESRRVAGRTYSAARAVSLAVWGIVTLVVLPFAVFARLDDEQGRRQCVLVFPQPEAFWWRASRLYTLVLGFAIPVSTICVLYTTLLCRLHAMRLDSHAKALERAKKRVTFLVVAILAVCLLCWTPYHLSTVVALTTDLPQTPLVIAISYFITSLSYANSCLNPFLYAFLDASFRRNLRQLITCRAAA
JMJD2C inh – inhibitors of human GASC-1 (JMJD2C) demethylase. GST-JMJD2C(1-420) H3K9me3 demethylation, DELFIA europium. hit rate 0.069% among 330,000. Q9H3R0. AID 2099. inhibition, % at 2.35 µM;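 active = more than half of a compound's replicate wells show inhibition beyond 50%, single wells judged on their own value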;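 note: signal counts dimethyl H3K9 product captured on neutravidin plate; 0% = median of DMSO wells and 100% = 0.3 times that DMSO median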
VLA-4 mod pick – confirmation of allosteric modulators of human VLA-4 integrin. U937 cells, HUTS-21 LIBS mAb binding, flow cytometry; LDV ligand present at threefold Kd. shares compounds with VLA-4 inh. inhibition, % at 6.7 µM. hit rate 2% among 1,300; in the data active = inhibition above about 40%;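 note: 0% = ligand without compound and 100% = no ligand background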
* hit, by the source's call; x = no result given.

SMILES	p-CIP stab down	VLA-4 inh	GPR7 antag	JMJD2C inh	VLA-4 mod pick
CCOC(=O)C1(Cc2ccccc2Cl)CCN(C(=O)CCn2ccnc2C)CC1	-12	53*	1	-45	-6
CCN(CC)CCn1c(=N)n(CC(O)COc2cccc(C)c2)c2ccccc21 (stereo not drawn)	-14	1	14	34	x
COc1ccc(CNC(=O)CNS(=O)(=O)c2cccc(C#N)c2)cc1OC	-11	-8	-10	-1	3
COC1CCN(C(=O)C2CCC(=O)N(CCc3cccc(F)c3)C2)CC1 (stereo not drawn)	-10	5	-7	8	x
O=c1cc(CN2CCOCC2)c2ccc(O)c(O)c2o1	4	8	-1	-20	x
O=[N+]([O-])c1ccc2c(c1)C(O)n1ncnc1S2 (stereo not drawn)	7	-2	-17	27	x
COc1cccc(-c2sc3ccc(OC)cc3c2-c2ccc(OCCN3CCOCC3)cc2)c1	x	19	x	-5	7
O=C(/C=C/c1ccc(Br)o1)Nc1nnc(C2CC2)s1	-5	4	-10	5	x
CN(C(=O)Cn1c(=O)oc2ccccc21)C1CCCCC1	x	-1	x	14	9
CCO[C@H]1OC(C(=O)N2CCN(Cc3ccccc3)CC2)=C[C@@H](C2CCCCC2)[C@@H]1CCCO	-19	53*	0	3	0
CCC(=O)c1cn(CC(=O)Nc2cccc(C)c2C)c2ccccc12	-6	23	-4	-7	3
CCOC(=O)C(C)Sc1nc(-c2ccco2)cc(C(F)(F)F)c1C#N (stereo not drawn)	4	-87	-4	12	x
N#Cc1cc[n+](CC(=O)c2ccc(NC(=O)c3ccccc3)cc2)cc1	-10	-2	-14	1	x
CCn1cc(C(=O)O)c(=O)c2cnc(N3CCN(C(=S)NC(=O)c4ccc(OC)cc4)CC3)nc21	-16	-4	-11	-15	x
COc1ccc(C(=O)NNC(=O)c2cccs2)cc1S(=O)(=O)N1CCOCC1	x	15	x	4	x
O=C(c1ccccc1)N1CCN(C(=O)c2ccc([N+](=O)[O-])cc2)CC1	7	42	-9	3	-2
O=C(Cn1c(=O)oc2ccccc21)Nc1ccc(Cl)cc1	-8	27	-14	-16	x
O=C(CN(C(=O)c1csnn1)c1cccc(Cl)c1)NC1CCCCC1	-12	13	2	-3	x
COc1ccc([C@H]2C(C(=O)O)=C[C@@H](C(C)(C)C)N2S(=O)(=O)c2ccccc2)cc1	x	-14	x	-6	-1
Cc1[nH]c2ccccc2c1/C=N/NC(=O)C1CC1(c1ccccc1)c1ccccc1 (stereo not drawn)	-3	8	-5	8	x
CC(C)N(C(=O)N1CCN(c2ccnc3cc(Cl)ccc23)CC1)C(C)C	8	x	12	-19	x
CCCCCC(=O)NC(NC(=S)N1CCOCC1)C(Cl)(Cl)Cl (stereo not drawn)	-20	3	-7	14	x
Cc1ccc2oc(=O)n(CC(=O)N3CCOCC3)c2c1	-14	2	-17	-1	1
CN(CC(=O)Nc1cccc(F)c1)C(=O)Cn1c(=O)oc2ccccc21	x	14	x	5	11
CN(C(=O)Nc1ccc(C(C)(C)C)cc1)C1CCCCC1	-12	-3	-2	0	x
SMILES	p-CIP stab down	VLA-4 inh	GPR7 antag	JMJD2C inh	VLA-4 mod pick
CC(C)C(NC(=O)c1ccccc1F)C(=O)NCc1ccccc1 (stereo not drawn)	-12	52*	-11	3	-7
COC(=O)C(C)Oc1ccc(Oc2nc(Cl)ccc2Cl)cc1 (stereo not drawn)	-1	52*	4	-18	-8
O=[N+]([O-])c1ccc(-[n+]2nc(-c3ccccc3)nn2-c2ccccc2)cc1	-2	-1	-10	13	x
CN(C)c1ccc(NC(=O)COC(=O)c2ccc3c(c2)OCO3)cc1	x	9	x	-2	x
CCOC(=O)c1ccc(NC(=O)CN(c2ccc(C)cc2)S(=O)(=O)c2c(C)nn(C)c2C)cc1	-7	15	5	-6	8
Cc1ccc(NC(=O)Cn2c(=O)oc3ccccc32)c(C)c1	4	2	-8	-4	-11
Cc1cc(C)cc(OC(C)C(=O)Nc2ccccc2C(=O)NCc2cccnc2)c1 (stereo not drawn)	-10	-3	-8	6	x
O=C(Cn1c(=O)oc2ccccc21)N1CCCC1	-8	1	-8	5	-3
COc1cccc(C(=O)Oc2cc3c4c(c2)C(C)=CC(C)(C)N4C(=O)C3=O)c1	-14	47	4	-2	x
COC(=O)c1[nH]c2ccc(F)cc2c1NS(=O)(=O)c1ccc(OC)cc1OC	-4	-1	4	8	x
Cc1ccc(/C=C/C(=O)O)cc1S(=O)(=O)N1CCCCC1	-4	-11	-4	-9	x
Cc1ccc(C(=O)NCCc2nnc3ccc(NCCCN4CCOCC4)nn23)cc1	-12	-12	-15	-2	x
CCOC(=O)Cc1csc(NC(=O)COc2ccc(OC)cc2)n1	-12	34	-8	-25	x
CCOC(=O)/C(=C/C=C1\Sc2ccccc2N1CC)C(C)=O	-81	1	11	-7	x
O=C(NCc1cccnc1)c1ccc(COc2ccc(Cl)cc2Cl)o1	-10	-5	-3	-1	x
